Assay [1] is described as follows: optical density shifts of acrAB sulA E. coli – strain DRC41, OD650, 48 h, E. coli filamentation inducer project, primary screen (AID 1152).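 Further: E. coli MC1000 strain DRC41 lacking acrAB efflux pump and sulA.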 To be noted: higher = more signal, called active from +8 up or from −8 down.
Assay [2] can be described thus: probe aLefty1 binding on compound microarray – biochemical, small-molecule microarray, 635/667 nm fluorescence, primary screen (AID 1153).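 Further: score merges spot fluorescence with signal-to-noise ratio from the scanned slide images.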 To be noted: higher = more signal.
The nature of assay [3]: plasmodial surface anion channel blockers, osmotic lysis – cell-based, P. falciparum Indochina, OD700, 1 h, primary screen (AID 1154). To be noted: P. falciparum Indochina infected RBC osmotic lysis, higher = more signal, called active from +8 up or from −8 down.
Assay [4] is described as follows: plasmodial surface anion channel blockers, osmotic lysis – cell-based, P. falciparum Indochina, OD700, 2 h, primary screen (AID 1155).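 Further: lysis reports solute entry through the parasite surface anion channel PSAC.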 The following applies: P. falciparum Indochina infected erythrocytes, higher = more signal, called active from +8 up or from −8 down.
The nature of assay [5]: changes in parasitized red cell lysis, either direction – P. falciparum Indochina, OD700, 3 h, PSAC antagonist project, primary screen (AID 1156). To be noted: P. falciparum-infected erythrocytes, osmotic lysis, higher = more signal, called active from +8 up or from −8 down.
The nature of assay [6]: plasmodial surface anion channel blockers, osmotic lysis – cell-based, P. falciparum Indochina, OD700, 18 h, primary screen (AID 1157). The following applies: P. falciparum Indochina infected erythrocytes, osmotic lysis OD700, 18 h; higher = more signal, called active from +8 up or from −8 down.
A short description of assay [7]: S6 kinase pathway phospho-S6 level changes – cell-based, A549, cytoblot, luminescence, serum-stimulated, primary screen (AID 1158).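 Further: serum-stimulated A549 lung adenocarcinoma cells; signal is phosphorylated S6 detected by cytoblot immunostaining with HRP secondary.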 The following applies: 5 h, higher = more signal.
The target of assay [8] is NADPH oxidase 2 (Homo sapiens) (UniProt P04839). Briefly: compounds shifting NOX2 Amplex Red fluorescence – cell-based, HEK293-NOX2, PMA-stimulated, NOX inhibitor project, primary screen (AID 1159). Further: test concentration not given here. The following applies: 45 min, higher = more signal, called active from +8 up or from −8 down.
NADPH oxidase 2 (Homo sapiens), sequence (P04839 whole entry, looked up): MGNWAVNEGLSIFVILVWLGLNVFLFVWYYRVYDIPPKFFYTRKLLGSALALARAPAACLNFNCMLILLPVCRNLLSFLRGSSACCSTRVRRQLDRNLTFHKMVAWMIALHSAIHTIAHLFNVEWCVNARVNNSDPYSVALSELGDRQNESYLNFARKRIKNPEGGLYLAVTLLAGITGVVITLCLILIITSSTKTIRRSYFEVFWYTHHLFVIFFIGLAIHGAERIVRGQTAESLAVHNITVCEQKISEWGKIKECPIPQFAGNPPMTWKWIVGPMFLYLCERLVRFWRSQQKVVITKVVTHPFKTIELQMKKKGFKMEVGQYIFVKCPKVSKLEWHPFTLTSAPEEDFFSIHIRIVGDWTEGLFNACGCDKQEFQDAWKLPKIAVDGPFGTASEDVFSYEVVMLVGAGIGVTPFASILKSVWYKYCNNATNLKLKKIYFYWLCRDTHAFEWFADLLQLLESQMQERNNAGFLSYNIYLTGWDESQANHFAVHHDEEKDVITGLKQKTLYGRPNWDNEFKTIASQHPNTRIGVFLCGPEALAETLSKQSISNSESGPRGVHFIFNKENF
For assay [9], the target named is NADPH oxidase 4 (Homo sapiens) (UniProt Q9NPH5). Briefly: compounds shifting NOX4 Amplex Red fluorescence – cell-based, HEK293-NOX4, tetracycline-induced, NOX inhibitor project, primary screen (AID 1160). The following applies: HEK293-NOX4, Amplex Red H2O2 fluorescence, 45 min; higher = more signal, called active from +8 up or from −8 down.
NADPH oxidase 4 (Homo sapiens), sequence (Q9NPH5 whole entry, looked up): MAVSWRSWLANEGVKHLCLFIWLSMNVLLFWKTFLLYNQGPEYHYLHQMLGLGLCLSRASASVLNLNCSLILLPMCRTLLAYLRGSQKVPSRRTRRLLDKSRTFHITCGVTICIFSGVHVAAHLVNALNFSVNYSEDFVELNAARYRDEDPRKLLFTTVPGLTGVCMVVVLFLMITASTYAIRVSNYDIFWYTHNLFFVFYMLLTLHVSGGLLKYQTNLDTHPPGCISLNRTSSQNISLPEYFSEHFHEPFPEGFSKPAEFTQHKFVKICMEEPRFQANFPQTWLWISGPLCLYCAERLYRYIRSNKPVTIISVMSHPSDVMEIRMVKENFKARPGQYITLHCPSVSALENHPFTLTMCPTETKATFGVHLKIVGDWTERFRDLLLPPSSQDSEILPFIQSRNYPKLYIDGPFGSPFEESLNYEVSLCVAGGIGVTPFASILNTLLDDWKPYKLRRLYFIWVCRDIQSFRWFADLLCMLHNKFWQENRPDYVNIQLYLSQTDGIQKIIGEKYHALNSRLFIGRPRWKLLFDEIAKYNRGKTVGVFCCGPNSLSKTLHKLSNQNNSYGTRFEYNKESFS
Assay [10] concerns the target NADPH oxidase 5 (Homo sapiens) (UniProt Q96PH1). Description: compounds shifting NOX5 Amplex Red fluorescence – cell-based, HEK293-NOX5, NOX inhibitor project, primary screen (AID 1161). The following applies: HEK293-NOX5, ionomycin, 45 min, higher = more signal.

The source made the active and inactive calls.

NADPH oxidase 5 (Homo sapiens), sequence (Q96PH1 whole entry, looked up): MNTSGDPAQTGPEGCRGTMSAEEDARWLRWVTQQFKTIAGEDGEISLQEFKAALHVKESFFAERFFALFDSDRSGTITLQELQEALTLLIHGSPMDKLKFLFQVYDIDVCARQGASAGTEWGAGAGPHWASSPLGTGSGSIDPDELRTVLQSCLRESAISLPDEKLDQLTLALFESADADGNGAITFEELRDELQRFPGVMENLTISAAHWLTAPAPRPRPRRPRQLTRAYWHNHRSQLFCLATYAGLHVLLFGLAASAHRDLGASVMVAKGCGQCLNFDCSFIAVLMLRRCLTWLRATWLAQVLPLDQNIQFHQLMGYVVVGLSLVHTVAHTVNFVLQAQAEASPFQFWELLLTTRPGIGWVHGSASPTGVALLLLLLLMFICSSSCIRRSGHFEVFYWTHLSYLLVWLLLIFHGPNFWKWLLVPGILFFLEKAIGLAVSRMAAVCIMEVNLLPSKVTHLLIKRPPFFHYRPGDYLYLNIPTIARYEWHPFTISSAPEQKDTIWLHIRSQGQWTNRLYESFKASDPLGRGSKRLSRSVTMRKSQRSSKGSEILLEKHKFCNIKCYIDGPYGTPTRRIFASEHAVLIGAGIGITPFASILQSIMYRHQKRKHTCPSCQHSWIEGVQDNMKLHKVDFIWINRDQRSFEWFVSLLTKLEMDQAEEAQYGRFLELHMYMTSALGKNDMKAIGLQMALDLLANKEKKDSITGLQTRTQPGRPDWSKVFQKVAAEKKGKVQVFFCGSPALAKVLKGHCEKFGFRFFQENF

For the molecule `NCCCCCCNC(=O)[C@@H]1C[C@@H]2C(=O)NCC(=O)N2[C@@H]1c1cccc(OCCO)c1`, the z-score is 0.884 (inactive) in assay [1]; 1.68 (inactive) in assay [3]; 0.774 (inactive) in assay [4]; -0.523 (inactive) in assay [5]; 0.0308 (inactive) in [6]; 1.51 in assay [7]. Moreover, the z-score is 1.29 (inactive) in assay [8], 0.934 (inactive) in [9] and 1.65 in assay [10]. Moreover, the composite z-score in assay [2] amounted to 0.0892.
Turning to `C=CCNC(=O)[C@@H]1[C@H]2C(=O)O[C@H](c3ccccc3)[C@H](c3ccccc3)N2[C@H](c2ccc(OCCO)cc2)[C@@]12C(=O)Nc1ccc(C#CC3=CCCCC3)cc12`, the z-score in assay [1] is -0.874 (inactive); in assay [3] it was 2.81 (inactive); in assay [4] it was 1.98 (inactive); in [5], -0.306 (inactive); in assay [6] it was 1.87 (inactive); in [7], -0.474. For the same molecule, the z-score in [8] is 1.38 (inactive); in assay [9] it was -0.894 (inactive); in assay [10] it was 1.56. Moreover, in [2], the composite z-score is -0.21.
Turning to `CCOC(=O)C1=CC[C@@H](c2ccccc2)N(S(=O)(=O)c2ccc(C)cc2)[C@@H]1C#N`, the z-score in [1] is 0.49 (inactive); in assay [3] it was 4.46 (inactive); in assay [4], 0.804 (inactive); in assay [5], 0.0758 (inactive); in assay [6] it was 1 (inactive); in assay [7], -0.268. For the same molecule, the z-score in assay [8] is 0.224 (inactive); in assay [9] it was -0.615 (inactive); in [10], -0.14. The molecule also yielded a composite z-score in assay [2] of 0.082.
Regarding `CC1CC/C=C\[C@H]2OC34C=CCN(CCN5CCOCC5)C(=O)[C@H]3N(C(CO)C(C)C)C(=O)[C@@H]4C2C(=O)O1` (stereo not given in full), the z-score was -0.481 (inactive) in assay [1]; 1.94 (inactive) in assay [3]; -0.184 (inactive) in assay [4]; 0.927 (inactive) in [5]; 0.233 (inactive) in assay [6]; -0.69 in [7]. Moreover, the z-score was 1.13 (inactive) in [8], -0.728 (inactive) in assay [9] and 1.91 in assay [10]. Also, the composite z-score in assay [2] was -0.247.
For the molecule `COCCOC(=O)N1C(=O)[C@@]2(c3cc(C#CC4=CCCCC4)ccc31)[C@H](C(=O)N1CCCCCCC1)[C@H]1C(=O)O[C@H](c3ccccc3)[C@H](c3ccccc3)N1[C@@H]2c1ccccc1OCCO`, the z-score was 0.857 (inactive) in assay [1]; 0.951 (inactive) in [3]; 1.01 (inactive) in [4]; -0.249 (inactive) in assay [5]; 0.413 (inactive) in [6]; 0.526 in assay [7]. For the same molecule, the z-score in assay [8] is -0.129 (inactive); in [9], 0.322 (inactive); in assay [10], 0.0795. Also, in [2], the composite z-score stood at 1.11.
`O=C(NCCN1CCOCC1)[C@@H]1c2ccccc2C(=O)N(CC23CC4CC(CC(C4)C2)C3)[C@H]1c1ccc(CO)cc1`: the z-score in assay [1] is 0.0865 (inactive); in assay [3] it was 2.89 (inactive); in assay [4] it was 1.09 (inactive); in assay [5] it was 1.29 (inactive); in assay [6] it was 0.744 (inactive); in assay [7], -0.407. Also, the figures for the z-score in [8], in assay [9] and in [10] were -0.0458 (inactive), -1.7 (inactive) and -1.61, respectively. Further, the composite z-score in [2] amounted to 0.409.
Turning to `CC(C)c1ccc(NN2C(C(O)C3CCCCC3)C=CC3C(=O)N(c4ccccc4)C(=O)C32)cc1` (stereo not given), the z-score in [1] is -0.78 (inactive); in assay [3], 3.29 (inactive); in [4], 1.71 (inactive); in [5], 0.215 (inactive); in assay [6] it was 1.37 (inactive); in [7], -0.996. Moreover, the figures for the z-score in assay [8], in assay [9] and in [10] were -1.69 (inactive), -2.75 (inactive) and -2.44, respectively. Besides, in assay [2], the composite z-score stood at 0.368.
Regarding `COc1ccc([Si](C)(C)[C@@H]2[C@@H](CC(=O)N(CCO)Cc3ccccc3)O[C@]3(C(=O)N(Cc4cccc(I)c4)c4ccccc43)[C@H]2C)cc1`, the z-score in [1] was -0.307 (inactive); in assay [3] it was 4.63 (inactive); in [4], 1.5 (inactive); in assay [5], -0.0382 (inactive); in [6], 1.14 (inactive); in assay [7], 0.32. In addition, the figures for the z-score in assay [8], in assay [9] and in assay [10] were -0.953 (inactive), 1.19 (inactive) and 1.43, respectively. For the same molecule, in assay [2], the composite z-score was 0.0464.
As for `O=C1C2C=CC(C(O)c3ccccn3)N(Nc3ccc([N+](=O)[O-])cc3)C2C(=O)N1c1ccccc1` (stereo not given), the z-score in assay [1] is -1.5 (inactive); in assay [3], 4.59 (inactive); in [4], 1.04 (inactive); in [5], 0.809 (inactive); in assay [6], 0.509 (inactive); in [7], -0.967. Also, the results for the z-score in [8], in assay [9] and in assay [10] were -0.261 (inactive), -1.7 (inactive) and -1.62, respectively. This molecule showed a composite z-score in [2] of 0.0768.
For the molecule `COc1ccc(CCNC(=O)[C@@H]2c3ccccc3C(=O)N(C(C)C)[C@H]2c2ccc(CO)cc2)cc1`, the z-score was 1.73 (inactive) in [1]; 3.24 (inactive) in [3]; 0.785 (inactive) in [4]; 1.3 (inactive) in assay [5]; 0.376 (inactive) in assay [6]; 0.307 in [7]. Also, the z-score in assay [8] is -0.219 (inactive); in assay [9], 0.821 (inactive); in [10], 0.338. In [2], the composite z-score was -0.27.
Regarding `O=C1C2C=CC(C(O)C3CC=CCC3)N(Nc3ccc([N+](=O)[O-])cc3)C2C(=O)N1c1ccccc1` (stereo not given), the z-score was -0.852 (inactive) in assay [1]; 24.8 (active) in assay [3]; 5.02 (inactive) in [4]; 4 (inactive) in assay [5]; 1.2 (inactive) in assay [6]; -0.837 in assay [7]. Also, the z-score in assay [8] is -1.03 (inactive); in assay [9] it was -3.02 (inactive); in assay [10] it was -3.26. In addition, the composite z-score in assay [2] came to 0.908.
In the case of `[N-]=[N+]=NCc1ccccc1[C@H]1OC(c2ccc(OCCCO)cc2)=N[C@@]1(Cc1ccccc1N=[N+]=[N-])C(=O)O`, the z-score was -1.17 (inactive) in assay [1]; 22.2 (active) in [3]; 3.83 (inactive) in assay [4]; 0.0591 (inactive) in assay [5]; 0.395 (inactive) in assay [6]; -0.314 in assay [7]. Moreover, the values for the z-score in assay [8], in [9] and in assay [10] were 0.831 (inactive), 0.982 (inactive) and 1.51, respectively. In [2], this molecule returned a composite z-score of 0.479.
Consider `CCCC1(C(=O)OC)C=C2C(=C(C(C)C)C(=O)C2C)CN1` (stereo not given), for which the z-score is -2.12 (inactive) in assay [1]; 2.85 (inactive) in assay [3]; 0.364 (inactive) in [4]; 0.454 (inactive) in assay [5]; 0.57 (inactive) in assay [6]; -0.598 in [7]. The figures for the z-score in [8], in assay [9] and in assay [10] were 0.216 (inactive), -1.15 (inactive) and -3.15, respectively. In assay [2], this molecule gave a composite z-score of 0.062.
For `C=CCN1C(=O)[C@]2(O[C@H](CCO)[C@@H]([Si](C)(C)c3ccc(OC)cc3)[C@@H]2C)c2cc(N3C(=O)c4ccccc4Oc4ccccc43)ccc21`, the z-score in assay [1] is -0.458 (inactive); in assay [3] it was 6.17 (inactive); in assay [4], 2.82 (inactive); in assay [5], -0.512 (inactive); in assay [6] it was 2.95 (inactive); in assay [7], 0.695. In addition, the z-score in assay [8] was 0.0876 (inactive); in [9], 0.945 (inactive); in [10], -0.216. This molecule also displayed a composite z-score in [2] of 0.568.
With `C=CCOC(=O)[C@@H]1[C@H]2C(=O)O[C@H](c3ccccc3)[C@H](c3ccccc3)N2[C@H](c2ccc(OCCOC(=O)[C@H]3C[C@H]4C(=O)N[C@@H](CCCCN(C)C)C(=O)N4[C@H]3c3cccc(OCCO)c3)cc2)[C@@]12C(=O)Nc1ccccc12`, the z-score in assay [1] was 0.171 (inactive); in assay [3] it was 0.323 (inactive); in [4], 0.0285 (inactive); in [5], -0.703 (inactive); in [6] it was 0.0555 (inactive); in assay [7] it was -0.547. The z-score in assay [8] is 0.209 (inactive); in assay [9], -0.186 (inactive); in assay [10], -0.538. Further, the composite z-score in [2] was 0.464.
